Screens: PubChem, National Center for Advancing Translational Sciences (NCATS)
ELG1 repair inh: ELG1-dependent DNA repair inhibition; Potency, µM (doses to about 46.1 µM), for the others: at the highest dose activity change, negative = inhibition, most hits filed as inhibitors; HEK293T ELG1-luciferase reporter, luminescence, 16 h; DNA damage induced by 5-fluorouridine; hit rate 2.3% among 330,000; AID 504467; note: % is set by controls: 0 for no effect and ±100 for the full control effect; nearly all actives have a fitted effect of over 55% in size
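HEK293T cells expressing luciferase-tagged ELG1 (2,000/well) received 5-Fluorouridine plus compound or DMSO for 16 hr at 37 °C. Luciferase was read by ONE-Glo luminescence after 30 min at room temperature.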
Nrf2 block: inhibitors of Nrf2 signaling; AID 504444; Potency, µM (doses to about 46 µM), inactives show top-dose activity change, negative = inhibition, usual class: inhibitors; A549 ARE-Fluc reporter, luciferase luminescence, 18-24 h; hit rate 2.1% among 360,000; note: % is set by controls: 0 for no effect and ±100 for the full control effect; nearly all actives have a fitted effect of over 60% in size
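Two sequential reads on A549 ARE_Fluc cells exposed to compound for 18-24 h: a CellTiter-Fluor fluorescence read for viability, then a luciferase luminescence read for Nrf2/ARE activity.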
Nrf2 ARE act: Nrf2 pathway activation. AREc32 ARE-luciferase reporter (MCF7-derived line), luminescence, 24 h. Potency, µM (series often up to 46.1 µM), without a hit: at the top dose activation, usual class: activators. hit rate 0.31% among 410,000. AID 624171; note: % of control where 0% means no effect; nearly all actives have a fitted effect of over 65% in size
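AREc32 cells carrying an ARE-driven firefly luciferase reporter were seeded at 1000 cells/well in OPTI-MEM with 5% FBS, then exposed to compound for 24 hr at 37 deg C. Luminescence was read with Steady-Glo after 30 min at RT.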
A549 tox: counter-screen for Nrf2 inhibitors: cytotoxicity in A549 cells; AID 504648; hit rate 0.16% among 390,000; A549 ARE-Fluc cells, CellTiter-Fluor viability, 18-24 h; Potency, µM (top dose mostly 46 µM), for the others: at the top dose activity change, negative = cytotoxicity, usual class: inhibitors; note: % is set by controls: 0 for no effect and ±100 for the full control effect
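A549 ARE_Fluc cells in 5% FBS OPTI-MEM were exposed to compounds in concentration-response for 18-24 h at 37 deg C. Viability was read by CellTiter-Fluor fluorescence (Ex 405/Em 525) after 30 min, before the luciferase read.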
* = called active by the depositor; ? = inconclusive; . = no result given; [ ] = remark or other dose. Most compounds without a hit are left out; they make up all but 3.7% or so of the library. Calls come from the whole dose curve; as a rule, active = well fitted curve in the direction sought with a large enough effect; inconclusive = small, poorly fitted or top-dose-only effect, or another doubt; inactive = no such curve, though single readings can be large; an effect the other way counts as inactive or inconclusive. Potency is the fitted concentration of half-maximal effect.

SMILES	ELG1 repair inh	Nrf2 block	Nrf2 ARE act	A549 tox
Cn1ncc2ccc(-c3ccc4ncnc(NCc5cccs5)c4c3)cc21	.	-10.4%	.	-2.5%
Clc1ccccc1C1=CC(c2ccco2)n2ncnc2N1 (stereo not given)	4.2%	4.1%	11.2µM*	0.8%
Cc1ccsc1CCN1C(=O)N(c2ccccc2)C(=O)C1CC(=O)Nc1ccc(Cl)cc1 (stereo not given)	.	?	4.2%	-23.2%
COc1ccccc1N(CC(=O)NC1CCCC1)C(=O)c1oc(C(C)(C)C)cc1C	?	?	-0.3%	-1.3%
COc1ccc2c(c1)c1c(c(=O)n(-c3ccccc3)c(=O)n1CC(=O)Nc1ccc(C)c(C)c1)n2C	.	17.9%	-0.6%	1.2%
CC(NC(=O)CN(c1ccc(Cl)cc1)S(C)(=O)=O)c1ccccc1 (stereo not given)	-5.6%	5.9%	0.6%	5.7%
CNc1oc(/C=C/c2ccccc2)nc1C#N	?	?	2.82µM*	4.6%
CC(C)c1nn2c(=O)cc(COC(=O)CNC(=O)c3ccccc3Cl)nc2s1	.	-8.4%	1.0%	-0.9%
O=C(NC(Cc1c[nH]c2ccccc12)C(=O)Nc1ccc(OC(F)(F)F)cc1)c1cccs1 (stereo not given)	-5.0%	?	-0.7%	23.1µM*
N#Cc1cccc(NC(=O)CSc2ccc3c4c(cccc24)C(=O)c2ccccc2-3)c1	-6.3%	?	?	25.9µM*
c1cnc2c(c1)ccc1cccnc12	?	5.8µM*	9.6%	?
CCOC(=O)N1CCN(CC(=O)Nc2ccc([N+](=O)[O-])cc2C(=O)Nc2ccccc2F)CC1	7.31µM*	-25.9%	-1.1%	?
Nc1nc(SCc2cccnc2)c2ncn(C3OC(CO)C(O)C3O)c2n1 (stereo not given)	.	0.5%	0.2%	-0.1%
Cc1ccc(NC(=O)c2ccc(N3CCOCC3)c([N+](=O)[O-])c2)cc1S(=O)(=O)N1CCOCC1	20.6µM*	9.3%	0.4%	-2.5%
Cc1ccc(-c2noc(CSc3nnc(-c4ccncc4)n3-c3ccc(C)cc3)n2)cc1	-26.1%	?	-0.7%	-15.5%
Cc1cc(C)nc(SCCC(=O)Nc2ccccc2Cl)n1	-10.5%	11.6µM*	0.1%	-0.1%
CC(NC(=O)COC(=O)CSCc1ccccc1)c1ccccc1 (stereo not given)	9.1%	2.6%	-0.2%	-3.3%
O=C(CN1C(=O)CSc2ccc(S(=O)(=O)N3CCOCC3)cc21)NCc1cccnc1	1.3%	-8.8%	0.0%	4.9%
O=C(CN(CCc1ccccc1)S(=O)(=O)c1ccc(Cl)cc1)N/N=C/c1ccc2c(c1)OCO2	-9.4%	-8.0%	-1.0%	-3.5%
C=CCOC(=O)C1=C(C)NC(SCC(=O)Nc2ccc(C)c(Cl)c2)=C(C#N)C1c1ccco1 (stereo not given)	-0.4%	6.51µM*	3.5%	-23.3%
O=C(c1cccc(S(=O)(=O)NCc2ccccc2)c1)N1CCCC(C(F)(F)F)C1 (stereo not given)	?	?	0.3%	0.4%
CC(NC(=O)COC(=O)CCc1ccccc1)c1ccccc1 (stereo not given)	?	?	0.5%	23.1µM*
CC(=O)Nc1ccc(SCCN2CCN(CC(C)C)CCC2=O)cc1	.	18.3%	.	2.3%
COc1cc2c(cc1OC)C(C(=O)N1CCN(c3ccccc3)CC1)C(c1cccs1)N(C)C2=O (stereo not given)	18.4µM*	15.2%	8.1%	-14.1%
COc1ccc2c(C)cc(Sc3nnnn3-c3ccccc3)nc2c1	25.9µM*	3.3%	0.3%	-1.1%
SMILES	ELG1 repair inh	Nrf2 block	Nrf2 ARE act	A549 tox
CC(C)NC(=O)c1ccc(CN2CCC(Cc3ccccc3)CC2)cc1	-23.8%	-7.1%	-0.5%	0.1%
COc1cc(NC(=O)C(C)Oc2ccccc2)c(OC)cc1NC(=O)c1ccccc1 (stereo not given)	14.6µM*	-17.0%	0.7%	-7.3%
OCCNc1c2ccccc2nc2ccccc12	20.6µM*	?	7.0%	?
CCCCOC(=O)/C=C\C(=O)NC(N)=O	9.9%	-11.7%	15.8µM*	-2.9%
COc1cc2oc(=O)cc(-c3cccc(-c4cccc(C)c4)c3)c2c(OC)c1OC	20.6µM*	-21.9%	3.3%	3.9%
CN(C)S(=O)(=O)c1cccc(-c2nn(-c3ccccc3)cc2/C=C2\SC(=S)NC2=O)c1	23.1µM*	16.4µM*	4.4%	?
Cc1ccccc1CCNC(=O)C1CCN(S(=O)(=O)c2ccc3c(ccn3C)c2)CC1	.	.	0.6%	-2.0%
COc1ccc(/C=C2\Cc3ccccc3C2=O)cc1OC	?	4.4%	-0.2%	1.2%
O=S(=O)(NCC1CCN(c2ccc(S(=O)(=O)N3CCOCC3)cc2)CC1)c1ccc(F)cc1	?	20.6µM*	0.7%	?
COc1cc(C2CC(=O)Nc3cc4c(cc32)OCCO4)cc(Br)c1OC (stereo not given)	.	?	-0.1%	2.0%
O=c1ccc(Oc2nc(N3CCOCC3)nc(N3CCOCC3)n2)nn1-c1ccccc1	13µM*	1.6%	-0.1%	7.4%
COc1ccccc1-c1cc(C(F)(F)F)nc(S(=O)(=O)CCCC(=O)O)n1	15.1%	.	11.2µM*	-17.7%
CC12CCC(=O)C=C1CCC1C2CCC2(C)C1CC[C@]2(O)C(=O)CO (stereo not given in full)	-3.5%	?	-0.3%	-18.1%
O=C(O)CSCC(=O)N1CCN(c2ccnc3cc(Cl)ccc23)CC1	12.5%	-6.6%	-0.7%	-9.2%
O=C(CCCN=C1NS(=O)(=O)c2ccccc21)OCC(=O)c1ccccc1Cl	26.7%	0.8%	0.0%	0.2%
CC(C)(C)c1ccc(CC(=O)N2CCC2(C)C(=O)NS(=O)(=O)c2cccc(F)c2)cc1 (stereo not given)	.	.	-0.2%[9.22 µM]	.
CCOC(=O)c1c(NC(=O)CN2CCCCC2)sc2c1CCN(C(=O)OCC)C2	?	23.1µM*	5.5%	?
CCOC(=O)C(=CNc1cc(C)nn1-c1ccc(C)cc1)C(=O)OCC	13µM*	?	-0.1%	-19.3%
CC(C)c1cc(NCCOCCO)n2c(nc3ccccc32)c1C#N	?	?	-1.2%	-3.6%
Cc1cc(C(=O)COC(=O)c2ccc(N)c([N+](=O)[O-])c2)c(C)n1Cc1ccc2c(c1)OCO2	12.8%	9.2%	-0.6%	-4.8%
Cc1ccc(-c2nc3cccc(C)n3c2Nc2ccc(F)cc2)o1	.	-10.9%	.	1.3%
Cc1cc(-c2csc(NC(=O)c3ccc(S(=O)(=O)N(C)C)cc3)n2)c(C)n1-c1ccccc1	9.2µM*	?	0.0%	1.5%
Cn1c(NC(=O)/C=C/c2c(F)cccc2Cl)cc(=O)n(C)c1=O	-6.2%	23.8%	?	7.1%
